# Test results: PubChem BioAssay (Tox21)
# Inconclusive results are not listed. Where a call stands in place of a potency, no number is given. A number with no mark means an inactive call. Activity calls are given as the source filed them. The call rests on the fitted dose curve; in most records, active means well fitted curve in the direction sought with a large enough effect in the repeat runs; inconclusive means weak or mixed curves; inactive means no such curve, though single readings can be large; an effect the other way counts as inactive or inconclusive.
# Tests used:
# [1] = A CellTox Green Cytotoxicity Assay to monitor cytotoxicity in HEK293 cells - 40 hour (AID 1224871); further: nearly all actives have a fitted effect of over 45% in size; further: potency means the concentration at half of the fitted maximal effect
# Outline: (§1)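 Homogeneous no-lysis format: HEK293 cell suspension mixed with CellTox Green reagent, seeded, incubated 5 h at 37 C/5% CO2, then dosed by pintool with compound in DMSO.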
# [2] = qHTS RealTime-Glo MT Cell Viability Assay in HepG2 cells - 8 hour (AID 1224873); further: nearly all actives have a fitted effect of over 55% in size
# Outline: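 Real-time viability: cells seeded at 600 per well together with NanoLuc and cell-permeant prosubstrate, compounds added after 5 h incubation. Luminescence tracked at 0, 8, 16, 24, 32 and 40 h of exposure.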
# [3] = A CellTox Green Cytotoxicity Assay to monitor cytotoxicity in HEK293 cells - 24 hour (AID 1224875); further: series mostly up to about 77 µM; nearly all actives have a fitted effect of over 45% in size
# Outline: as §1
# [4] = A CellTox Green Cytotoxicity Assay to monitor cytotoxicity in HepG2 cells - 16 hour (AID 1224876); further: nearly all actives have a fitted effect of over 45% in size
# Outline: (§2)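 Fluorescent DNA-binding dye, 600 HepG2 cells/well, 5 h preincubation then compound in DMSO; same plates read at 0–40 h, 37 C.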
# [5] = qHTS RealTime-Glo MT Cell Viability Assay in HepG2 cells - 32 hour (AID 1224877); further: nearly all actives have a fitted effect of over 55% in size; further: potency means the concentration at half of the fitted maximal effect
# Outline: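 qHTS, HepG2, 600 cells/well, RealTime-Glo (NanoLuc + prosubstrate) added with cells; 5 h preincubation; DMSO compound addition; 37 C; luminescence at 0/8/16/24/32/40 h.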
# [6] = A CellTox Green Cytotoxicity Assay to monitor cytotoxicity in HepG2 cells - 24 hour (AID 1224878); further: nearly all actives have a fitted effect of over 45% in size; further: potency means the concentration at half of the fitted maximal effect
# Outline: as §2
# [7] = A CellTox Green Cytotoxicity Assay to monitor cytotoxicity in HepG2 cells - 40 hour (AID 1224879); further: nearly all actives have a fitted effect of over 40% in size; further: potency means the concentration at half of the fitted maximal effect
# Outline: as §2
# [8] = qHTS RealTime-Glo MT Cell Viability Assay in HEK293 cells - 0 hour (AID 1224880); further: nearly all actives have a fitted effect of over 45% in size; further: potency means the concentration at half of the fitted maximal effect
# Outline: (§3)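 Measured as luminescence from the same continuously cultured HEK293 wells at successive time points (0, 8, 16, 24, 32, 40 h) after compound addition. Reagent present from seeding; dosing at 5 h; incubation 37 C.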
# [9] = qHTS RealTime-Glo MT Cell Viability Assay in HEK293 cells - 40 hour (AID 1224874); details: RealTime-Glo luminescence; max response: active compounds read low; further: nearly all actives have a fitted effect of over 50% in size; further: potency means the concentration at half of the fitted maximal effect
# Outline: as §3
Structure (SMILES),Potency [1],Potency [2],Potency [3],Potency [4],Potency [5],Potency [6],Potency [7],Potency [8],max response [9] [%],Potency [9]
Cc1c(C(=O)NN2CCCCC2)nn(-c2ccc(Cl)cc2Cl)c1-c1ccc(Cl)cc1,inactive,inactive,inactive,inactive,inactive,inactive,inactive,inactive,,
NC(=O)Nc1ccc(Cl)cc1,inactive,inactive,inactive,,inactive,,,inactive,-8.17,
CCCCCCCCCCCC(=O)[O][Sn]([CH2]CCC)([CH2]CCC)[O]C(=O)CCCCCCCCCCC,6.74 µM (active),inactive,inactive,inactive,19 µM (active),19 µM (active),16.9 µM (active),inactive,,
CN1C(=O)CC(C)(c2ccccc2)C1=O (stereo not given),inactive,inactive,inactive,inactive,inactive,,inactive,inactive,-3.29,
CC(COc1ccc(C(C)(C)C)cc1)OS(=O)OCCCl (stereo not given),inactive,inactive,inactive,inactive,inactive,,inactive,inactive,,0.391 µM (active)
CCn1cc(C(=O)O)c(=O)c2cc(F)c(N3CCNCC3)nc21,inactive,inactive,inactive,,inactive,inactive,inactive,inactive,10.3,
CN(C)C(=O)Nc1ccc(Oc2ccc(Cl)cc2)cc1,inactive,inactive,inactive,inactive,inactive,,,inactive,,34.7 µM (active)
CCN(CC)CCNC(=O)c1ccc(NC(C)=O)cc1,inactive,inactive,inactive,inactive,inactive,inactive,inactive,inactive,-0.786,
C[N+](C)(C)CCOC(N)=O,inactive,inactive,inactive,inactive,inactive,,inactive,inactive,0.438,
CCOC(=O)N1CCC(n2c(=O)[nH]c3cc(Cl)ccc32)CC1,inactive,inactive,inactive,inactive,inactive,inactive,inactive,inactive,,
COC(=O)CC(=O)C(C)(C)C,inactive,inactive,inactive,inactive,inactive,,inactive,inactive,,
CCCCCCCC/C=C\CCCCCCCC(=O)OC(CO)CO,inactive,inactive,inactive,,inactive,inactive,inactive,,0.119,
CCCc1c(OCCCOc2ccc(OCC(=O)O)cc2)ccc(C(C)=O)c1O,inactive,inactive,inactive,inactive,inactive,inactive,,inactive,,
CCC(C)=O,inactive,inactive,inactive,inactive,inactive,inactive,inactive,inactive,15.5,
O=C(Nc1ccccc1)Nc1ccccc1,inactive,inactive,inactive,inactive,inactive,inactive,inactive,inactive,,
CCCCC(CC)CNCC(CC)CCCC (stereo not given),inactive,inactive,inactive,,inactive,inactive,inactive,inactive,8.85,
Cc1occc1C(=O)Nc1ccc(C(=O)N2CCC(F)(F)/C(=C\C(=O)N3CCC(N4CCCCC4)CC3)c3ccccc32)cc1,inactive,inactive,inactive,inactive,inactive,,15.3 µM (active),inactive,,6.83 µM (active)
CCCCC(CC)C(=O)OCCOCCOCCOCCOC(=O)C(CC)CCCC (stereo not given),inactive,inactive,inactive,inactive,inactive,,inactive,inactive,,
C=CC(C)=CCC=C(C)C,inactive,inactive,inactive,,inactive,inactive,inactive,inactive,4.34,
CC(=O)[C@H]1CC[C@H]2[C@@H]3C[C@H](C)C4=CC(=O)CC[C@]4(C)[C@H]3[C@@H](O)C[C@]12C,inactive,inactive,inactive,inactive,inactive,,inactive,1.69 µM (active),,
C=CC(C)(O)CCCC(C)CCCC(C)CCCC(C)C (stereo not given),inactive,inactive,inactive,inactive,inactive,inactive,inactive,inactive,,
CCOC(=N)CC(=O)OCC,inactive,inactive,inactive,inactive,inactive,inactive,inactive,inactive,,
COC(=O)Nc1nc2ccc(C(=O)c3cccs3)cc2[nH]1,inactive,inactive,inactive,,inactive,inactive,0.107 µM (active),inactive,,0.134 µM (active)
Nc1nc(Cl)nc2c1ncn2[C@@H]1O[C@H](CO)[C@@H](O)[C@@H]1F,inactive,inactive,inactive,inactive,inactive,inactive,,inactive,,
